From PubChem
HCMV inh = blocks human cytomegalovirus replication; 410,000 compounds, 4.5% hits; activity change, negative = inhibition, % at 57.5 µM; HFF cells, HCMV-luciferase reporter, 72 h; hits give low values; AID 1259415; in the data active = activity change below about -60%; inconclusive = no clear call, values can overlap the other calls; inactive = above about -39%
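Two compound doses tested in HFFs infected with HCMV-luciferase, MOI 1 PFU/cell, 72 h at 37C. Lysate luminescence read with OneGlo; data normalized against buffer-only and 10uM Salinomycin inhibitor controls.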
FMDV antiviral = foot and mouth disease virus antiviral activity; FMDV antiviral cell-based qHTS; Potency, µM (top dose mostly 57.9 µM), usual class: inhibitors; 410,000 compounds, 1.2% hits; calls by dose curve; tested in HEK293T cells; also: read-out not given here; nearly all actives have a fitted effect of over 45% in size
MARV entry inh = Marburg virus entry inhibition | Potency, µM (highest dose often 37.8 µM), usual class: inhibitors | Marburg virus pseudotyped entry inhibition, cell reporter | 300,000 compounds, 1.8% hits; calls by dose curve; tested in HEK293 cells
Lassa entry inh = Lassa virus entry inhibition; Lassa virus pseudotype entry inhibition, cell reporter; Potency, µM (doses to about 37.9 µM), actives largely listed as inhibitors; 300,000 compounds, 1.2% hits; AID 540256; calls by dose curve; tested in HEK293 cells; also: nearly all actives have a fitted effect of over 50% in size
Of the large screens only hits and unclear results are named; the others gave an inactive call; ! = a repeat was not active. Shown are actives, neighbours in structure and some others; about 6.2% of the full set was active somewhere.

COc1ccc2c(c1OC)C(=O)OC2Nc1ncccc1C (stereo not drawn)	MARV entry inh inconclusive
N#C/C(=C/c1ccccc1[N+](=O)[O-])c1nnc2n1CCCCC2	HCMV inh -60.3
Cc1ccccc1NC(=S)NCCSc1ccc(Cl)cc1	HCMV inh -63.8, MARV entry inh inconclusive, Lassa entry inh inconclusive
O=C(NCC1COc2ccccc2O1)c1cccc(S(=O)(=O)N2CCN(c3ccccc3)CC2)c1 (stereo not drawn)	HCMV inh -75.7, MARV entry inh inconclusive
CC(C)(C)c1cc(/C=C(\C#N)C(N)=S)cc(C(C)(C)C)c1O	FMDV antiviral inconclusive, MARV entry inh 9.2µM, Lassa entry inh 2.3µM (no result: HCMV inh)
Cc1cc(C)nc(SC(C(=O)O)c2ccccc2)n1 (stereo not drawn)	none
COc1ccc(C23CC4CC(CC(C4)C2)C3)cc1C(=O)NCCN(C)C	HCMV inh -70 (no result: MARV entry inh, Lassa entry inh)
COc1ccc(NC(=O)N2CCCC(c3nc(-c4ccc(OC)cc4)no3)C2)cc1 (stereo not drawn)	HCMV inh inconclusive, MARV entry inh inconclusive, Lassa entry inh inconclusive
COc1ccc(/C=C/C(=O)c2cc(Br)ccc2O)cc1OC	none (no result: MARV entry inh, Lassa entry inh)
COc1ccc(OC)c(NC(=O)C2CCCCC2C(=O)O)c1 (stereo not drawn)	none
Cc1cc2c(Nc3ccccc3)ncnc2s1	HCMV inh inconclusive, MARV entry inh inconclusive
O=C(C[n+]1cc(-c2ccc(Cl)cc2)n2c1CCCCC2)c1ccccc1	none
COc1ccc(CN2CCN(c3cc(C)nc4c5c(C)cc(C)nc5nn34)CC2)cc1F	none
Cc1ccc(Cc2c(C)nc3c(-c4ccccc4)c(C)[nH]n3c2=O)cc1	HCMV inh -73, FMDV antiviral inconclusive, MARV entry inh inconclusive
c1cncc(-c2nn3c(Cn4nnc5ccccc54)nnc3s2)c1	MARV entry inh 3.26µM
COc1ccc(N(CC(=O)NCCSc2ccccn2)S(=O)(=O)c2ccccc2)cc1OC	none (no result: Lassa entry inh)
COc1cccc(CCN2C(=O)C(=O)N([C@@H](CNCc3ccccc3)Cc3ccccc3F)C[C@@H]2C(C)(C)C)c1	none (no result: HCMV inh, MARV entry inh, Lassa entry inh)
O=C(CSCc1ccc(F)cc1)N1CCN(c2ccccc2)CC1	Lassa entry inh inconclusive
CC1CN(S(=O)(=O)c2ccc(C(=O)Nc3nccs3)cc2)CC(C)O1 (stereo not drawn)	HCMV inh inconclusive (no result: MARV entry inh, Lassa entry inh)
Cn1cc(C(=O)Nc2ccc(C#N)cc2)c2ccccc2c1=O	HCMV inh -67.4!, MARV entry inh inconclusive
Nc1c(C(=O)N/N=C/c2ccc(Cl)cc2)cnn1-c1ccccc1	Lassa entry inh inconclusive
Cc1ccc(CNC(=O)Cn2c(SCC(=O)Nc3ccc(F)cc3)nc3ccccc32)cc1	HCMV inh -93, Lassa entry inh inconclusive (no result: MARV entry inh)
C[C@@H]1CCCCO[C@@H](CN(C)CC2CCCCC2)[C@@H](C)CN([C@H](C)CO)C(=O)c2cc(NS(=O)(=O)c3ccc(Cl)cc3)ccc2O1	HCMV inh -101.6 (no result: MARV entry inh, Lassa entry inh)
CCCc1nc(SC)ncc1C(=O)N1CCN(c2ccc(Cl)cc2)CC1	FMDV antiviral inconclusive (no result: MARV entry inh)
COc1ccc(CNCCc2ccc(Cl)cc2)c(OC)c1OC	none (no result: MARV entry inh, Lassa entry inh)
Cc1ccccc1OC1C(=O)N(Cc2ccc3c(c2)OCO3)C1c1sccc1C (stereo not drawn)	HCMV inh -71, MARV entry inh inconclusive, Lassa entry inh inconclusive
CCc1cccc(NC(=O)CN(C)S(=O)(=O)c2cnc[nH]2)c1	none
COc1cc(C2c3c(oc4c(C)cc(C)cc4c3=O)C(=O)N2Cc2cccnc2)cc(OC)c1OC (stereo not drawn)	none (no result: HCMV inh, FMDV antiviral, Lassa entry inh)
CCC1(c2cccc(Cl)c2)NC(=O)N(Cc2cc(C(=O)OC)c(C)o2)C1=O (stereo not drawn)	FMDV antiviral 28µM
CC(=O)/C(=N\Nc1ccccc1Cl)Sc1nnc(-c2ccccc2)n1-c1ccccc1	HCMV inh -61.4
Cc1cc(NC(=O)c2ccco2)cc(-c2nc3cc(Cl)ccc3o2)c1O	HCMV inh -61
Cn1ncc(Cl)c1C(=O)N1CCN(C23CC4CC(CC(C4)C2)C3)CC1	HCMV inh -77, Lassa entry inh inconclusive
CCC1=NN2C(=N)/C(=C\c3cccn3-c3ccc(C)c(C)c3)C(=O)N=C2S1	none
Cc1cc(C(=O)CCl)c(C)n1Cc1ccco1	HCMV inh -97.1, FMDV antiviral 28.2µM, MARV entry inh inconclusive, Lassa entry inh inconclusive
CC(=O)Nc1cccc(-c2ccnc3c2CC(C)(C(=O)NCCc2ccccc2)O3)c1 (stereo not drawn)	HCMV inh -88.2 (no result: MARV entry inh, Lassa entry inh)
Cc1cccc(-n2c(-c3ccco3)nc3c(cnn3-c3ccccc3C)c2=O)c1	MARV entry inh inconclusive
CCOC(=O)N1CCC(NC(=O)c2ccc3c(c2)sc2nc(-c4ccccc4)cn23)CC1	FMDV antiviral inconclusive, MARV entry inh 11.2µM, Lassa entry inh inconclusive (no result: HCMV inh)
Cc1cc(C)nc(-n2nc(C)cc2Nc2ccccc2)n1	HCMV inh -66.5, FMDV antiviral inconclusive, MARV entry inh inconclusive
CC(C)(C)c1ccc(-n2ncc3c2CCCC3NC(=O)CCn2cncn2)cc1 (stereo not drawn)	HCMV inh -68
Cc1ncsc1C(=O)N1CCCC(C(=O)c2ccc3ccccc3c2)C1 (stereo not drawn)	FMDV antiviral 28µM, MARV entry inh inconclusive
COc1ccccc1NC(=O)Nc1nc(-c2cccnc2)nc2ccccc12	MARV entry inh 7.1µM (no result: HCMV inh, Lassa entry inh)
CN(C)CCNc1ncnc2c1sc1nc(-c3ccccc3)c3c(c12)CCCC3	HCMV inh -68, FMDV antiviral inconclusive, MARV entry inh 10µM, Lassa entry inh inconclusive
Cc1cc(-c2ccc(S(=O)(=O)Nc3ccc(Cl)cc3C)cc2)on1	HCMV inh -77.7 (no result: MARV entry inh)
COC(=O)C1=C(c2ccc3ccccc3c2)C[C@@H]2CC[C@H]1N2C	none (no result: MARV entry inh, Lassa entry inh)
CCC(C)(C)n1nnnc1C(c1cc2ccc(OC)cc2[nH]c1=O)N1CCN(C2CCCCC2)CC1 (stereo not drawn)	MARV entry inh 13µM
CSCC[C@H](NS(=O)(=O)c1ccc(C)cc1)C(=O)N1CCC(C(=O)N[C@@H](Cc2ccccc2)C(=O)O)CC1	none (no result: MARV entry inh, Lassa entry inh)
NC(=O)CC(NC(=O)c1ccccc1)c1ccc(N2CCCCCC2)c([N+](=O)[O-])c1 (stereo not drawn)	none (no result: MARV entry inh, Lassa entry inh)
NC(Cc1ccccc1)Cc1ccccc1	none
NC(=O)c1ccc(NC(=O)Cc2csc(-c3ccccc3)n2)cc1	none
N/C(Cc1ccc(Cl)cc1)=N\OC(=O)Cc1ccc([N+](=O)[O-])cc1	Lassa entry inh inconclusive
CCOC(=O)N1CCN(C(=O)C2CCCN(S(=O)(=O)c3ccc(OCC)cc3)C2)CC1 (stereo not drawn)	HCMV inh inconclusive, MARV entry inh inconclusive, Lassa entry inh inconclusive
Cn1c(CSCc2ccc(F)cc2)nnc1SCC(=O)N1CCN(c2ccccc2)CC1	HCMV inh -69, FMDV antiviral inconclusive, MARV entry inh inconclusive, Lassa entry inh inconclusive
CCCCC(O)(c1ccc(CC)cc1)C(CN1CCOCC1)c1ccccc1 (stereo not drawn)	HCMV inh -71 (no result: MARV entry inh, Lassa entry inh)
Cc1cc(NC(=O)c2c(F)cccc2F)n(-c2nc3ccccc3[nH]2)n1	HCMV inh -89.0, FMDV antiviral inconclusive, MARV entry inh inconclusive, Lassa entry inh inconclusive
O=C(CCCn1c2ccccc2c(=O)c2ccccc21)Nc1cccc(Cl)c1	HCMV inh -67, FMDV antiviral inconclusive, Lassa entry inh inconclusive (no result: MARV entry inh)
NNC(=O)COc1cccc2cccnc12	none
